Measured values taken from publication PMC5540273 (PLoS ONE, 2017).

Assays:
Conditions in all cases: concentration: 1 μM, replicates: in singlicate; n = 1
LOK = system: T1, LOK
T1 construct: gene STK10

LRRK2 = system: LRRK2
LTK = system: LTK
LYN = system: LYN
LZK = system: T2, LZK
T2 construct: gene MAP3K13

MAK = system: MAK
MAP3K15 = system: MAP3K15
MAP3K1 = system: MAP3K1
MAP3K2 = system: MAP3K2
MAP3K3 = system: MAP3K3
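Also: KINOMEscan kinase panel screen.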

Cc1c(Cn2c(C)nn3c(=O)cc(N4CCO[C@H](C)C4)nc23)cccc1C(F)(F)F [GSK2373690]
%Inh (LOK): 0%
%Inh (LRRK2): 31%
%Inh (LTK): 0%
%Inh (LYN): 0%
%Inh (LZK): 0%
%Inh (MAK): 0%
%Inh (MAP3K15): 26%
%Inh (MAP3K1): 7%
%Inh (MAP3K2): 2%
%Inh (MAP3K3): 0%

CCC(=O)c1c(-c2ccccc2)c2cc(Cl)ccc2c(=O)n1Cc1ccc(C(=O)O)cc1
%Inh (LOK): 0%
%Inh (LRRK2): 0%
%Inh (LTK): 0%
%Inh (LYN): 0%
%Inh (LZK): 0%
%Inh (MAK): 4%
%Inh (MAP3K15): 0%
%Inh (MAP3K1): 0%
%Inh (MAP3K2): 0%
%Inh (MAP3K3): 0%

Nc1nc(-c2ccccc2F)c(-c2ccnc3ccccc23)s1 [GW560459]
%Inh (LOK): 0%
%Inh (LRRK2): 8%
%Inh (LTK): 22%
%Inh (LYN): 0%
%Inh (LZK): 30%
%Inh (MAK): 23%
%Inh (MAP3K15): 0%
%Inh (MAP3K1): 3%
%Inh (MAP3K2): 0%
%Inh (MAP3K3): 0%

CN(C)c1cc(-c2ccc3c(N)n[nH]c3c2)nc(N)n1 [GSK2219329]
%Inh (LOK): 0%
%Inh (LRRK2): 0%
%Inh (LTK): 4%
%Inh (LYN): 0%
%Inh (LZK): 10%
%Inh (MAK): 16%
%Inh (MAP3K15): 0%
%Inh (MAP3K1): 0%
%Inh (MAP3K2): 0%
%Inh (MAP3K3): 0%
